Results on 17 molecules are retold here after PubChem BioAssay (NCATS).

Assay [1] is described as follows: qHTS Assay for Identifying Gametocytocidal Compounds (AID 743244).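 For max response: % is set by controls: 0 for no effect and ±100 for the full control effect; actives lower the fluorescent signal which means gametocytes are killed.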 Note: potency is the fitted concentration of half-maximal effect. The conditions noted are these: P. falciparum 3D7 stage III-V gametocytes, alamarBlue, 72 h; max response: stronger effect = lower value. In a few lines:
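Late gametocytes (III–V), P. falciparum 3D7; 72 h drug, then 24 h alamarBlue; resazurin reduction read by fluorescence.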

Assay [2] is described as follows: qHTS assay for measurement of the activity of small molecule inhibitors on Zika virus induced Caspase-3 activity in human iPSC derived neural progenitor cells (hNPCs) (AID 1224857). Note: % of control where 0% means no effect; nearly all actives have a fitted effect of over 65% in size. In a few lines:
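Caspase-3/7 induction by a 6-hour ZIKV infection was quantified with a luminescent Caspase-Glo 3/7 reagent incubated 30 minutes at room temperature. Compounds were preincubated with hNPCs for 1 hour; inhibition was calculated against uninfected and infected control wells.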
Background: Quantitative high-throughput screening tests each substance at several concentrations.

Assay [3] is described as follows: qHTS assay to identify small molecule inhibitors of chordoma cells - UCH-2 (AID 1259356). Note: % is set by controls: 0 for no effect and ±100 for the full control effect.
A short description of assay [4]: qHTS assay for measurement of the activity of small molecule inhibitors on Zika virus induced Caspase-3 activity in human astrocytoma cells (AID 1224859).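 Note: plate controls were ZIKV-infected untreated cells for no effect and uninfected cells for full effect.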 In a few lines: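 In SNB-19 cells plated at 250 cells/well and grown 16-20 h, compounds were applied 1 h before ZIKV (2 FFU/cell). Six hours later caspase-3/7 luminescence was recorded.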
The nature of assay [5]: qHTS assay to identify small molecule inhibitors of chordoma cells - UCH-1 (AID 1259355). Note: % is set by controls: 0 for no effect and ±100 for the full control effect; nearly all actives have a fitted effect of over 55% in size. An outline of the steps: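 Cells (800/well) were seeded and left overnight at 37 C, 5% CO2, then treated with drugs at 15 concentrations plus a combination mix of auranofin, camptothecin, doxorubicin, rubitecan and topotecan. Viability after 48hr was read by CellTiter-Glo luminescence.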

Assay [6] is described as follows: qHTS profiling of the MIPE4 collection as inhibitors of Plasmodium falciparum (3D7) proliferation (AID 743344; call rule not given here;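 note: scaled between DMSO vehicle wells and 0.29 µM artemisinin as full inhibition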). The conditions noted are these: P. falciparum 3D7 in erythrocytes, SYBR Green DNA fluorescence, 72 h; at 28.5 µM (top of the series). In a few lines: (§1)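 Erythrocytes infected with P. falciparum (0.3% parasitemia, 2.5% hematocrit) incubated with compounds 72 h at 37 C, 5% CO2. Lysis with saponin/Triton buffer containing SYBR Green I, overnight at room temperature in the dark; DNA fluorescence (485/535 nm) normalised to 0.29 uM artemisinin and DMSO.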

Assay [7] in a line: qHTS profiling of the MIPE4 collection as inhibitors of Plasmodium falciparum (DD2) proliferation (AID 743345; call rule not given here). Particulars: P. falciparum Dd2 in erythrocytes, SYBR Green DNA, 72 h; at 28.5 µM (top of the series). In a few lines:
as §1

Assay [8] in a line: qHTS profiling of the MIPE4 collection as inhibitors of Plasmodium falciparum (DD2) proliferation (Rep 2) (AID 743346; call rule not given here). Particulars: P. falciparum Dd2 in erythrocytes, SYBR Green DNA, 72 h; at 28.5 µM (top of the series). An outline of the steps: as §1
A short description of assay [9]: qHTS profiling of the MIPE4 collection as inhibitors of Plasmodium falciparum (HB3) proliferation (AID 743347; call rule not given here;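 note: plate controls were DMSO vehicle wells for no effect and artemisinin wells for full effect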). Particulars: P. falciparum HB3 in erythrocytes, SYBR Green DNA, 72 h; at 28.5 µM (top of the series). In a few lines:
as §1

A short description of assay [10]: P-glycoprotein substrates identified in KB-3-1 adenocarcinoma cell line, qHTS therapeutic library screen (AID 1346986). Note: nearly all actives have a fitted effect of over 60% in size. The conditions noted are these: KB-3-1 parental cells viability, CellTiter-Glo, 72 h; at 44.5 µM (top of the series) unless noted. An outline of the steps: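 Compounds were tested in dose-response against KB-3-1 and KB-8-5-11 cells at 37 degree C for 72 h, and viability was measured by luminescence. AC50 values came from curve fitting with class-based activity calls.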

The structures appear in SMILES notation. “And” between values parts separate entries of the source, which are not always exact repeats. Equal values may be shown once. Records with an inconclusive call do not appear. The source made the active and inactive calls. Unless noted, calls come from the whole dose curve; as a rule, active = well fitted curve in the direction sought with a large enough effect; inconclusive = small, poorly fitted or top-dose-only effect, or another doubt; inactive = no such curve, though single readings can be large; an effect the other way counts as inactive or inconclusive.

For `O=C1O[C@H](CO)[C@@H](O)[C@H](O)[C@H]1O`, the max response in assay [1] was -3.17% (inactive). The molecule was called inactive in [2] and in assay [3].
Take `O=C1N=C(O)CN1/N=C/c1ccc(-c2ccc([N+](=O)[O-])cc2)o1`: the max response in assay [1] is 4.07% (inactive) and 20.9% (inactive). The result in assay [2] and in assay [3] was inactive.
`Cn1cc[nH]c1=S`: the max response in assay [1] was -4.61% (inactive). Further, the outcome in [4] and in assay [3] was inactive. In assay [5], the Potency result was “inactive”.
With `N=c1c[n+](N2CCOCC2)[n-]o1`, in [1], the max response was 8.18% (inactive). For the same molecule, in [2], the result was inactive.
On to `CSc1ccc2c(c1)N(CCC1CCCCN1C)c1ccccc1S2` (centres undefined), for which the Potency in assay [1] is 2510 nM (active). In assay [6], this molecule gave a parasite growth, % of DMSO control of 12.9%. The molecule further displayed a parasite growth remaining, % of DMSO control (lower = more inhibition) in assay [7] of 10.4%. In assay [8], this molecule displayed a parasite growth, % of control (lower = inhibition) of 30.8%. Also, in assay [9], the growth, % of control amounted to 4.65%. In addition, the call in [2] and in [3] was inactive.
Take `O=C(O)c1ccccc1-c1ccc(C(F)(F)F)cc1`: the max response in [1] was -6.58% (inactive). Further, the molecule was called inactive in assay [2] and in assay [3].
Regarding `CCN(CC)C(=O)Nc1ccc(OCC(O)CNC(C)(C)C)c(C(C)=O)c1` (centres undefined), in [1], the max response was -3.18% (inactive). For the same molecule, the result in assay [2] and in assay [3] was inactive. Moreover, the Potency result in [5] is “inactive”.
For `CC[N+](CC)(CC)CCOc1ccc(/C=C/c2ccccc2)cc1`, the outcome in assay [4] and in assay [3] was inactive. Besides, in assay [5], the Potency result was “inactive”.
Consider `COCCOC(=O)C1=C(C)NC(C)=C(C(=O)OC/C=C/c2ccccc2)C1c1cccc([N+](=O)[O-])c1` (centres undefined), for which, in assay [1], the max response is 2.31% (inactive) and 20.4% (inactive). For the same molecule, the outcome in assay [2] and in assay [3] was inactive. Also, the Potency entry in [5] was “inactive”.
On to `O=Cc1ccccc1C=O`, for which the max response in assay [1] was -3.58% (inactive). In addition, the result in [2] and in [3] was inactive.
In the case of `CC(C)(C)[C@]1(O)CCN2C[C@H]3c4ccccc4CCc4cccc(c43)[C@@H]2C1`, the max response in [1] is 13.6% (inactive) and 4.8% (inactive). Further, the outcome in assay [2] was inactive.
`C=CCn1c(=O)n([C@@H]2O[C@H](CO)[C@@H](O)[C@H]2O)c2nc(N)[nH]c(=O)c21`: the max response in assay [1] was 7.63% (inactive). Moreover, the molecule was called inactive in assay [2] and in assay [3]. Also, in [5], the Potency result is “inactive”.
On to `CCN(CC)CCNC(=O)c1cc(Cl)c(N)cc1OC`, for which, in assay [1], the max response was -1.62% (inactive). The call in [2], in assay [3] and in assay [10] was inactive.
On to `Cc1c(Cl)cccc1Nc1ccccc1C(=O)O`, for which the max response in assay [1] was -7.91% (inactive). For the same molecule, the outcome in assay [2] and in [3] was inactive. Also, the Potency entry in assay [5] is “inactive”.
As to `Cc1ccc2nc(N)[nH]c(=O)c2c1Sc1ccncc1`, in [1], the max response is -4.42% (inactive). Moreover, the molecule was called inactive in assay [2] and in assay [3]. In addition, the Potency result in [5] is “inactive”.
For the molecule `NCC(=O)CCC(=O)O`, the max response in assay [1] was 0.855% (inactive). Further, the molecule was classed as inactive in assay [2] and in [3].
Take `CCN(CC)CCNC(=O)c1c(C)[nH]c(/C=C2\C(=O)Nc3ccc(F)cc32)c1C`: in assay [4], the molecule was called inactive. Further, the Potency entry in assay [5] was “inactive”.
